Giardia FBPA inh – blocks Giardia fructose-bisphosphate aldolase activity; purified Giardia FBPA; Potency, µM (doses to about 59.6 µM), without a hit: at the top dose activity, negative = inhibition, usual class: inhibitors; actives 0.71% (n = 290,000); AID 2451; note: nearly all actives have a fitted effect of over 55% in size
Target sequence (A8B2U2 whole entry, looked up): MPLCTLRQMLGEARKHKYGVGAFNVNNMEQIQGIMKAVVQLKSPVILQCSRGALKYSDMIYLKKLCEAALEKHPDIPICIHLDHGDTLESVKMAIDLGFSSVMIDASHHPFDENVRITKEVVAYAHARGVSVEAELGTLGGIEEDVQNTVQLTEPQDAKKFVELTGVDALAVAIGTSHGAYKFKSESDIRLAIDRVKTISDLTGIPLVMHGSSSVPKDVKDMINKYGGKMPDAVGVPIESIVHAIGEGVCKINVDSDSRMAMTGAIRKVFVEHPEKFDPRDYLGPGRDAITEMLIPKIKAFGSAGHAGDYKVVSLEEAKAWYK
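Giardia FBPA (40 nM reagent) was preincubated 10 min at RT with compound (up to 57.5 uM final), then substrate plus GAPDH/TPI/NAD/arsenate coupling system with diaphorase/resazurin was added; resorufin fluorescence (525/598 nm) was read after 20 min.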
Sm TGR inh – inhibitors of Schistosoma mansoni thioredoxin glutathione reductase; purified TGR, DTNB reduction, TNB absorbance 405 nm; Potency, µM (titrated, usually from 114 µM), without a hit: at the highest dose activity change, negative = inhibition, hits mostly inhibitors; actives 3% (n = 360,000); note: nearly all actives have a fitted effect of over 60% in size
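First, TGR (20 nM dispensed) and NADPH were mixed with compound. Second, a 15 min room-temperature incubation followed. Third, further NADPH and then DTNB were added to start the reaction. Finally, TNB absorbance was monitored kinetically.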
Tb PYK inh – blocks Trypanosoma brucei pyruvate kinase | Q57TT1 | TbPYK enzyme, Kinase-Glo Plus ATP luminescence, 45 min | Potency, µM (titrated, usually from 76.8 µM), for inactives: at the highest dose activity, negative = inhibition, hits mostly inhibitors | actives 0.12% (n = 410,000); note: nearly all actives have a fitted effect of over 50% in size
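Luminescent Kinase-Glo Plus end-point after 45 min room-temperature reaction of T. brucei pyruvate kinase started with 130 uM ADP (final). Buffer TEA 50 mM pH 7.2 with KCl, MgCl2, BSA, Tween-20; titration-based qHTS with fitted concentration-effect curves.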
LmPK inhibitor – LmPK (Leishmania mexicana) enzyme inhibition | Potency, µM (series often up to 57.5 µM), without a hit: at the highest dose activity change, negative = inhibition, actives largely listed as inhibitors | Q27686 | actives 0.37% (n = 290,000) | AID 1721 | purified LmPK, Kinase-Glo ATP luminescence, 1 h
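Kinase-Glo luminescence read after 1 h RT reaction of 0.1 nM LmPK with 0.5 mM PEP and 0.1 mM ADP. Activity scaled between uninhibited and enzyme-free controls.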
RE007 growth inh – less growth of the S. pombe RE007 Vpr strain | AID 651644 | Potency, µM (titrated, usually from 92.2 µM), without a hit: at the highest dose activity change, negative = less growth, usual class: inhibitors | S. pombe RE007 Vpr strain, BacTiter-Glo ATP luminescence, 24 h | actives 0.21% (n = 360,000); active = well fitted falling curve with a large enough effect; inconclusive = small, poorly fitted or top-dose-only effect; inactive = no such curve, though single readings can be large or run the other way; note: nearly all actives have a fitted effect of over 50% in size
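Fission yeast strain RE007, carrying one chromosomally integrated HIV-1 vpr copy, was seeded at OD 0.01 in PMG+AL medium with 23 nL pinned compound. After 24 h at 30 °C and 99% humidity, viability was read by BacTiter-Glo luminescence.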
Active calls of the source: *; u = inconclusive; x = no result given; [ ] = another dose, or the depositor's remark. The list is not random: actives were taken first. Their share in the collection is about 3.3%. Unless noted, calls come from the whole dose curve; as a rule, active = well fitted curve in the direction sought with a large enough effect; inconclusive = small, poorly fitted or top-dose-only effect, or another doubt; inactive = no such curve, though single readings can be large; an effect the other way counts as inactive or inconclusive. % is set by controls: 0 for no effect and ±100 for the full control effect; potency is the fitted concentration of half-maximal effect.

SMILES | Giardia FBPA inh | Sm TGR inh | Tb PYK inh | LmPK inhibitor | RE007 growth inh
COc1cc(OC)c(OC)cc1CN1CCN(c2ccc(F)cc2)CC1 | u | 3% | 24% | -4% | -3%
O=C(CCn1cccc1)Nc1cccc(F)c1 | 2% | 35µM* | -12% | 5% | -12%
COc1ccc(-c2nc(CSCC(=O)N3CCN(c4cccc(C)c4)C(C)C3)c(C)o2)cc1OC (stereo unspecified) | -22% | 45µM* | -8% | -1% | -11%
COC(=O)c1c(C)oc(C)c1S(=O)(=O)N1CCCCC1 | 4% | 40µM* | -4% | 4% | -3%
COc1ccc(S(=O)(=O)N(C)C[C@H]2Oc3c(NC(=O)Nc4c(C)noc4C)cccc3C(=O)N([C@H](C)CO)C[C@@H]2C)cc1 | x | x | 1% | x | -10%
CC1=C(c2ccc(Cl)cc2)[N+](=O)C(C)(C)N1[O-] | -2% | 20µM* | -9% | -2% | -9%
CN(Cc1ccccc1)S(=O)(=O)c1ccc(Cl)c(C(=O)NCCCN2CCCC2=O)c1 | x | x | -7% | x | 0%
CC(=O)C1=C(c2ccccc2)OC(N)=C(C#N)C1c1ccccc1C (stereo unspecified) | -29% | -3% | -6% | 6% | -15%
COc1cc(OC)c(NC(=O)CCCn2nc(C)c3sc4ccccc4c3c2=O)cc1Cl | x | -6% | -2% | x | x
CC(C)(C)C1=CC=C(C(C)(C)C)C(=O)C1=O | 7.9µM* | 25µM* | x | 22µM* | x
O=C1C=C(Nc2cccc3cccnc23)c2ccccc2C1=O | 1.6µM* | 32µM* | -10% | -2% | -22%
CN1CSC2=C(C#N)C(c3cccc(OCc4ccccc4)c3)CC(=O)N2C1 (stereo unspecified) | u | 0% | u | 2% | -5%
COc1ccc(C2=NOC3(CC(=O)N(c4ccc(F)cc4)C3=O)C2)cc1 (stereo unspecified) | -1% | 20µM* | -4% | -1% | -2%
Nc1cccc2c1C(=O)N(C(=O)/C=C/c1cccc(Br)c1)C2=O | 7% | 2.5µM* | -1% | 7% | u
Fc1ccc(C(c2ccc(F)cc2)N2CCN(C/C=C\c3ccccc3)CC2)cc1 | -14% | x | x | x | x
Cc1nc(S(=O)(=O)c2ccc(Cl)cc2Cl)nc2c1CCC2 | 18% | 25µM* | -3% | 5% | -11%
Cc1ccnc(Nc2nc3ccccc3o2)n1 | 1% | -8% | u | 22µM* | -21%
CC(C)CN(CCOc1cccc(N2C(=O)C3=C(CCCC3)C2=O)c1)CC(C)C | 16% | 0% | -3% | 1% | -8%
Cc1ccc2nc(Cl)c3cc(C(=O)NC4CCCCCC4)sc3c2c1 | x | -6% | -1% | x | x
CCOC(=O)C1=C(C)n2c(s/c(=C3\C(=O)Nc4ccccc43)c2=O)=NC1c1ccc(OC)cc1 (stereo unspecified) | -3% | 25µM* | -28% | -11% | -8%
CCOC(=O)c1ccc(N2C(=O)C3C(C2=O)C(C(=O)c2ccc(Cl)cc2)N2CCCC32)cc1 (stereo unspecified) | 1% | 16µM* | -8% | 8% | u
O=C(Nc1cccc(O)c1)c1noc2c1CCCCC2 | -3% | 0% | 4% | 11µM* | -24%
Cc1ccc(NC(=O)CCS(=O)(=O)c2cccc3nonc23)c(C)c1 | x | 1% | 1% | x | x
COc1cc(/C=N/Nc2ccccc2)ccc1O | -23% | 40µM* | -20% | 2% | 90%
O=C(CSc1nnc2ccccn12)NCCN1C(=O)CSC1=O | 5% | -1% | -2% | 1% | -4%
SMILES | Giardia FBPA inh | Sm TGR inh | Tb PYK inh | LmPK inhibitor | RE007 growth inh
Cc1[nH]nc2c1C(c1ccc(F)cc1)C(C#N)=C(N)O2 (stereo unspecified) | 2% | -31% | 9% | -4% | 2%
O=C(O)c1cc(N/N=C/C(Cl)=C/c2ccccc2)ccc1Cl | 4% | 35µM* | -5% | 4% | -9%
CCOc1ccc(NC(=S)NC(=O)Cc2ccccc2)cc1 | -1% | u | -14% | -7% | -18%
COc1ccc(CNC(=O)C(=O)NCC(c2ccco2)S(=O)(=O)c2ccc(C)cc2)cc1 (stereo unspecified) | x | -29% | -4% | x | x
CC1(C)Cc2c(C#N)c(N3CCN(C(=O)c4ccccc4)CC3)nc(-c3ccco3)c2CS1 | -29% | 3.2µM* | -18% | 2% | -9%
COc1cccc(NC(=O)c2nn(C)cc2Br)c1 | x | x | -20% | x | -5%
O=C(C[n+]1cn(C(F)F)c2ccccc21)c1ccc(OC(F)F)cc1 | 0% | 7.1µM* | 0% | -3% | 0%
Cc1ccc(-c2nc(CS(=O)CC(=O)NC3CCC(C)CC3)c(C)o2)cc1 (stereo unspecified) | 8% | 14µM* | -3% | 3% | -7%
Clc1ccccc1-c1ccc2ncnc(NCc3cccs3)c2c1 | x | 1% | 1% | x | x
COCCOCCn1c(/C=C/c2ccccc2)nc2ccccc21 | u | 0% | -7% | 14µM* | u
CC(=O)C[C@H]1c2cc(F)ccc2S(=O)(=O)N1c1ccc(N(C)C)cc1 | x | x | -14% | x | 3%
CC[N+]1(C)CCC(O)(/C=C/c2ccccc2)C(C(=O)/C=C/c2ccccc2)C1 (stereo unspecified) | x | x | -11% | x | 8.9µM*
O=c1[nH]c(=S)[nH]c(O)c1N=Nc1ccc(S(=O)(=O)N2CCOCC2)cc1 | -10% | -18% | -16% | -9% | 12%
c1ccc(-c2ccc(-c3nc(-c4ccccn4)no3)cc2)cc1 | -2% | -1% | u | 14µM* | 40µM*
COc1cc(OC)c(/C=N/n2c(C3CCCCC3)n[nH]c2=S)c(OC)c1 | 1% | -3% | 8.9µM* | u | 1%
Cc1ccc(NC(=O)c2ccc(C)c(S(=O)(=O)N3CCCCC3)c2)nc1 | x | 6% | 11% | x | 5%
O=C(/C=C/Nc1ccc(F)cc1)c1cccs1 | x | x | -14% | x | -21%
COc1ccc(C(=O)C(CCCCC(CN(C)C)C(=O)c2ccc(OC)cc2)CN(C)C)cc1 (stereo unspecified) | 0% | -38% | 5% | -4% | 4%
COc1ccc(C2/C=C\CN(Cc3ccco3)CC(=O)N2Cc2ccc(F)cc2)cc1 (stereo unspecified) | -10% | 32µM* | -3% | 1% | -1%
COc1ccc(C(=O)NNC2=CC(=O)CC(C)(C)C2)cc1 | -14% | u | 0% | 2% | 3%
Cc1nc2ccn(Cc3ccco3)c(=O)c2cc1C(=O)N1CCN(c2ccc(F)cc2)CC1 | x | -34% | -5% | x | x
O=S(=O)(N/N=C\c1ccccc1O)c1ccc(Cl)cc1 | -16% | 4% | 1% | 7% | -9%
CCN(Cc1ccncc1)Cc1c(O)ccc2ccccc12 | u | 0.71µM* | 3% | 2% | -4%
CCCN1CCc2cccc3c2C1Cc1ccc(O)c(O)c1-3 (stereo unspecified) | 13µM* | x | x | x | x
